TDP43 rescue – qHTS of TDP-43 Inhibitors. AID 652104, 2013. actives 1.8% (n = 410,000). TDP-43 expressing yeast growth rescue, BacTiter-Glo, 24 h. Potency, µM (series often up to 46.1 µM), inactives show at the highest dose growth rescue (activation), actives largely listed as activators; also: potency is read from the fitted curve at half-maximal effect; % of control where 0% means no effect; nearly all actives have a fitted effect of over 50% in size
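In this qHTS, compounds that restore growth of yeast expressing TDP-43 appear as activators. Cells (OD600=0.02, galactose medium, raffinose-pregrown) are incubated with compound 24 hr at 30 deg C and growth is quantified by BacTiter-Glo.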
aSyn yeast inh – qHTS of alpha-syn Inhibitors | Yeast expressing alpha-synuclein, growth rescue, BacTiter-Glo, 24 h | Potency, µM (top dose mostly 46.1 µM), for the others: at the top dose growth rescue (activation), most hits filed as activators | actives 0.14% (n = 370,000); also: potency is read from the fitted curve at half-maximal effect; % of control where 0% means no effect; nearly all actives have a fitted effect of over 65% in size
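Screening used galactose-induced yeast with toxic alpha-synuclein levels, exposed to compound for 24 hr at 30 deg C. Cell growth, read with BacTiter-Glo luminescence, gave the measured signal.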
CCT chaperon mod – High-Throughput Screening for Modulators of Cytosolic Chaperonin Activity | purified chaperonin ATPase assay, HTRF ADP detection, 30 min | activity change, % (test concentration not listed), hits read low | actives 0.3% (n = 360,000); in the data active = activity change below about -30%; also: % is scaled to controls: 0 for no effect and ±100 for the full control effect
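We incubate TRiC, 40 or 20 nM final, with library compounds at 76 uM and 10 uM ATP for 30 min at 37 °C. ADP formed is detected with Transcreener HTRF reagents after 30 min at room temperature.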
MmCpn inh – Inhibitors of TCP-1 ring complex (TRiC) of Methanococcus maripaludis (MmCpn): qHTS. Chaperonin Mm-Cpn (Methanococcus maripaludis). purified Mm-Cpn ATPase, ADP Transcreener TR-FRET. Potency, µM (highest dose often 76.9 µM), for the others: at the top dose activity, negative = inhibition, hits mostly inhibitors. actives 0.031% (n = 330,000). AID 504842, 2011; also: potency is read from the fitted curve at half-maximal effect; % is scaled to controls: 0 for no effect and ±100 for the full control effect; nearly all actives have a fitted effect of over 80% in size
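Eu-cryptate anti-ADP/ADP-d2 competition gives a ratio inversely related to ADP. Enzyme at 25 nM was pre-exposed to compound for 10 min, then given 10 uM ATP for 30 min, 37°C throughout.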
FUS suppressor – qHTS for Suppressors of FUS Proteinopathy: Primary screen using FUS-linked yeast assay; actives 0.24% (n = 390,000); S. cerevisiae FUS-expressing, growth rescue, OD600, 24 h; Potency, µM (highest dose often 76.6 µM), most hits filed as activators;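 also: potency is read from the fitted curve at half-maximal effect; plate controls were DMSO vehicle for no effect and reference control for full effect; nearly all actives have a fitted effect of over 55% in size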
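Read-out: OD at 600 nm after 24hr at 30C, reporting rescue of FUS-induced yeast toxicity. Cells at OD 0.005 in galactose (2%) minimal medium; compounds tested in a dilution series; CP55940 titration from 92uM final as control.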
Abeta yeast res – qHTS for compounds that reverse cellular toxicity of Amyloid beta (A-beta) peptide in yeast: Primary Screen | yeast expressing A-beta42, growth rescue, OD600, 48 h; response scale: 0% DMSO, 100% iron-clioquinol control | Potency, µM (titrated, usually from 46.1 µM), hits mostly activators | actives 0.063% (n = 410,000); also: potency is read from the fitted curve at half-maximal effect; nearly all actives have a fitted effect of over 55% in size
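Growth rescue measured by 600 nm absorbance after 48 h yeast culture at 30 C with compound. Values normalized between DMSO and an equimolar ferric chloride plus clioquinol control.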
* = called active by the depositor; i = inactive; ? = inconclusive; . = no result given; [ ] = dose if it differs, or a comment. The list is not random: actives were taken first. Their share in the collection is about 2.3%. Unless noted, calls follow the shape of the dose curve; as a rule, active = well fitted curve in the direction sought with a large enough effect; inconclusive = small, poorly fitted or top-dose-only effect, or another doubt; inactive = no such curve, though single readings can be large; an effect the other way counts as inactive or inconclusive.

SMILES	TDP43 rescue	aSyn yeast inh	CCT chaperon mod	MmCpn inh	FUS suppressor	Abeta yeast res
O=S(=O)(NNC(=S)Nc1ccc(S(=O)(=O)Nc2ncccn2)cc1)c1ccc(Br)cc1	3.98µM*	?	1.0	1.2%	i	i
N#CC1(NC(=O)COc2ccccc2[N+](=O)[O-])CCCCC1	-14.4%	-3.2%	1.1	-0.8%	i	i
COc1ccc(CCNC(=O)Cn2c(=O)n(-c3ccc(F)cc3)c(=O)c3sccc32)cc1OC	3.8%	0.562µM*	-0.8	-3.0%	i	i
Nn1c(SCC(=O)Nc2ccc(C(=O)O)cc2)nnc1-c1ccco1	.	.	.	.	i	.
NC(=S)NN=C1c2ccccc2-c2ccccc21	17.8µM*	9.6%	1.2	-3.5%	i	i
CN(Cc1cccs1)c1ncnc2sccc12	12.6µM*	10.8%	0.7	-3.6%	i	i
CCOC(=O)Cn1c(=O)n(Cc2ccco2)c(=O)c2ccc(C(=O)NC3CCCC3)cc21	12.2%	0.562µM*	-1.4	2.3%	i	i
Cc1cccc(NC(=O)COc2ccccc2C(=O)Nc2ccccc2)c1	.	1.2%	.	.	.	.
O=C(NC1CC1)c1cc2c(s1)-c1ccccc1OC2	?	-13.7%	-1.9	-7.0%	i	i
CCN(CC)C(=S)Nc1ccc(OC)cc1	13.1%	0.1%	-21.8	-1.4%	.	i
CCN(CC)CCCNC(=O)c1ccc2c(c1)sc1nc(-c3ccc(C)cc3)cn12	-60.2%	.	.	.	i	i
Cc1ccc(OCC(=O)NC(=S)Nc2ccccn2)c(Br)c1	-5.3%	-9.3%	-0.3	0.7%	i	i
COc1ccc2[nH]c(=O)c3c(c2c1)OC(C)(C)C=C3	7.0%	-2.0%	0.4	-0.6%[15.4 µM]	i	i
N#CC1(NC(=O)COc2cccnc2[N+](=O)[O-])CCCCC1	17.0%	0.2%	-37.7*	1.9%	.	i
O=C(c1cc(COc2ccc(F)cc2Cl)on1)N1CCN(C2CCCC2)CC1	-3.3%	-6.3%	-1.1	-0.6%	i	i
O=C(Nc1ccc(Nc2ccccc2)cc1)c1c(Cl)cccc1Cl	11.2µM*	-22.5%	-1.0	.	i	i
CCS(=O)(=O)c1oc(-c2ccc(F)cc2)nc1S(=O)(=O)c1ccc(Br)cc1	28.2µM*	.	.	.	i	i
C=CCn1c(SCC#N)nc2cc(Cl)ccc2c1=O	.	1.4%	.	.	.	.
Fc1ccc(-c2nc3c4ccccc4ccn3c2Cc2ccccc2C(F)(F)F)cc1	?	15.6%	1.5	.	i	?
Cn1c2ccccc2c2c(C(=O)N3CCN(c4cccc(C(F)(F)F)c4)CC3)cn(C3CCCCC3)c(=O)c21	20.6%	.	.	.	i	i
O=C(COc1ccccc1)Nc1ccc(-c2ccc(N3CCOCC3)nn2)cc1	0.0%	-3.7%	-137.5*	-7.8%	i	i
CN(CCNC(=O)c1cc2c(=O)n(C)c3ccccc3c2n1C)Cc1ccccc1	-3.0%	?	0.4	1.2%	i	i
O=C(CCS(=O)(=O)c1ccc(Br)cc1)N1CCCCCC1	-8.7%	-0.6%	-73.6*	0.6%	i	i
CC(C)(C)OC(=O)C[C@H]1C/C=C\C[C@@H](CC(=O)N(CCO)Cc2ccccc2)C(=O)N[C@H](Cc2c[nH]c3ccccc23)COC1=O	2.9%	-4.5%	-4.2	-2.6%	20µM*	i
CCC(=O)N1N=C(c2ccc(C)o2)CC1c1ccc(Br)cc1 (configuration not stated)	17.8µM*	19.7%	-0.6	-1.5%	.	i
SMILES	TDP43 rescue	aSyn yeast inh	CCT chaperon mod	MmCpn inh	FUS suppressor	Abeta yeast res
CCc1ccc(NC(=O)CSc2ncc(S(=O)(=O)c3cc(C)ccc3C)c(=O)[nH]2)cc1	6.3%	-10.5%	.	.	i	i
O=C(CSc1nnc(-c2ccccc2)n1-c1ccc(Cl)cc1)Nc1ccc(OCc2ccccc2)cc1	.	.	.	.	i	.
C[C@H](CO)N1C[C@H](C)[C@@H](CN(C)S(=O)(=O)c2ccccc2)Oc2c(NC(=O)NC3CCCCC3)cccc2C1=O	-5.0%	-9.1%	-1.9	-1.1%	31.6µM*	i
COc1ccc(/C=N/N2CCOCC2)cc1COc1ccc(Cl)cc1	15.8µM*	2.8%	-3.4	0.9%	.	i
CCNc1nc(N)nc(-c2cc(Cl)ccc2O)n1	3.16µM*	1.6%	-0.7	-1.7%	i	i
CCc1ccc(-c2nnn(CCC#N)n2)cc1	-0.1%	3.7%	-0.7	2.8%	i	i
OC(c1ccc(F)c(F)c1)c1nc(-c2csc3ccccc23)cs1 (configuration not stated)	15.8µM*	-59.3%	-1.0	.	i	i
Cc1nc2ccc(NC(=O)c3c(Cl)cccc3Cl)cc2c(=O)[nH]1	.	.	.	.	i	.
O=C(CSc1nnc(-c2ccc(Cl)cc2)n1C1CCCCC1)NN=Cc1c(O)ccc2ccccc12	.	.	.	.	i	.
O=c1c2ccccc2sc2ccccc12	0.0%	4.6%	-34.6*	.	i	i
NC(=O)[C@H](Cc1cc2ccccc2s1)NC(=O)[C@@H]1CC2(CC(c3cccc(NC(=O)[C@@H]4CCC(=O)N4)c3)=NO2)CN1C(=O)c1ccccc1 (some centres not stated)	-7.0%	3.3%	-1.7	0.8%	35.5µM*	i
Nc1nc(-c2ccc(NC(=O)c3ccco3)cc2)cs1	-30.6%	-12.6%	-2.7	-1.6%	i	i
COc1ccccc1OCC(=O)Sc1ccc(C)cc1	?	24.8%	-4.0	1.9%	i	i
Cc1nc2cc(-c3ccc(Cl)cc3)nn2c(C)c1CCC(=O)NC(C)c1ccc2c(c1)OCCO2 (configuration not stated)	28.2µM*	11.9%	-3.0	-0.1%	i	i
Cc1cc(=O)oc2cc(OCCCC[n+]3ccccc3)ccc12	-10.4%	-11.8%	0.1	-0.7%	i	i
CCOC(=O)c1noc2ncnc(Nc3cc(Cl)c(OC)cc3OC)c12	20.1%	.	.	.	i	i
COCCN1CCN(Cc2ccc(C(=O)NC(C)C)cc2)C(=O)C1=O	23.0%	.	.	.	i	i
O=C(CS(=O)(=O)Cc1ccccc1)Nc1nc2c(s1)CCCC2	-12.4%	18.9%	-0.3	-1.3%	i	i
CCOC(=O)c1sc(Nc2ccc(Br)cc2)nc1C	15.8µM*	0.5%	0.3	-4.3%	i	i
Cc1ccc(C(=O)NC(=S)NNC(=O)COc2ccc([N+](=O)[O-])cc2)cc1	20µM*	11.5%	-0.9	-0.9%	i	?
Cc1noc2ncnc(Sc3ccc(Br)cc3)c12	5.62µM*	-10.5%	-1.3	1.3%	i	i
